Assay outcomes from PubChem.
An excerpt weighted towards active compounds, which were near 3.8% of everything screened.
HepG2 tox-1: counter-screen for TGF-b inhibitors: cytotoxicity in HepG2 cells; HepG2 CAGA-GFP viability, ATP luminescence, 18 h; Potency, µM (series often up to 46.1 µM), inactives show at the top dose activity change, negative = cytotoxicity, hits mostly cytotoxic; 410,000 tested, 0.76% active
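CellTiter-Glo luminescence gave cytotoxicity after 18 hours at 37 degrees C. The cells were HepG2 CAGA-GFP in 1% FBS DMEM, stimulated with 500 pg/mL TGF-beta after compound addition. %Activity was normalised to no-cell wells (complete cell-killing) and DMSO (no toxicity), and curves were fitted and classified.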
TGFb SMAD3 inh: blocks TGF-b signaling | HepG2 CAGA-GFP TGF-b/SMAD3 reporter, GFP fluorescence, 18 h; TGF-beta stimulated, 500 pg/mL final | Potency, µM (doses to about 46.1 µM), for inactives: at the highest dose activity, negative = inhibition, usual class: inhibitors | 410,000 tested, 1.2% active | AID 588855; note: % is set by controls: 0 for no effect and ±100 for the full control effect; nearly all actives have a fitted effect of over 65% in size
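Using HEPG2 CAGA-GFP reporter cells at 1000 cells/well, we pinned test compounds, stimulated with recombinant TGF-beta (500 pg/mL final) and measured total well GFP after 18 h.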
ATXN2 expr inh: inhibitors of ATXN2 expression. 360,000 tested, 0.72% active. Potency, µM (highest dose often 57 µM), for inactives: at the top dose activity change, negative = inhibition, usual class: inhibitors. HEK-293 ATXN2-luciferase reporter, luminescence, 24 h; note: % is set by controls: 0 for no effect and ±100 for the full control effect; nearly all actives have a fitted effect of over 55% in size
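qHTS (up to 57 uM final) was run with 24 h compound exposure of reporter cells at 37 °C. Each well was multiplexed: SteadyGlo luminescence measured ATXN2-luciferase expression after a fluorogenic Gly-Phe-AFC viability readout (25 uM final).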
Nrf2 block: blocks Nrf2 signaling; A549 ARE-Fluc reporter, luciferase luminescence, 18-24 h; Potency, µM (doses to about 46 µM), inactives show at the top dose activity change, negative = inhibition, hits mostly inhibitors; 360,000 tested, 2.1% active; AID 504444; note: % is set by controls: 0 for no effect and ±100 for the full control effect; nearly all actives have a fitted effect of over 60% in size
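Quantitative HTS in A549 cells stably bearing an antioxidant response element-firefly luciferase construct. Inhibition of Nrf2-driven transcription was scored by luminescence after 18-24 h of compound exposure at 37 °C.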
S2 tox: viability counter-screen for ATXN expression inhibitors | S2 cells (HEK-293 line with an ATXN2-luciferase reporter) viability, CellTiter-Fluor protease fluorescence, 24 h | Potency, µM (series often up to 56.7 µM), most hits filed as cytotoxic | 400,000 tested, 0.49% active; note: nearly all actives have a fitted effect of over 40% in size
A549 viability: counter-screen for Nrf2 inhibitors: cytotoxicity in A549 cells; 390,000 tested, 0.16% active; Potency, µM (doses to about 46 µM), inactives show at the top dose activity change, negative = cytotoxicity, hits mostly inhibitors; A549 ARE-Fluc cells, CellTiter-Fluor viability, 18-24 h; note: % is set by controls: 0 for no effect and ±100 for the full control effect
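A549 ARE-Fluc cells in 5% FBS OPTI-MEM, 5000 cells/well, rested 2 h then exposed to compounds in concentration-response for 18-24 h at 37 °C. Viability by CellTiter-Fluor fluorescence (Ex 405/Em 525) after 30 min; luciferase luminescence (BugLite, 15 min, RT) read afterwards.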
TGFb CAGA inh: confirmation of TGF-b signaling inhibitors in HepG2 reporter cells | shares compounds with TGFb SMAD3 inh | HepG2 CAGA-GFP TGF-b reporter, GFP fluorescence, 18 h; cells stimulated with TGF-beta, 500 pg/mL | Potency, µM (series often up to 46.1 µM), for inactives: at the highest dose activity, negative = inhibition, most hits filed as inhibitors | 1,600 tested, 63% active | AID 720534; note: % is set by controls: 0 for no effect and ±100 for the full control effect; nearly all actives have a fitted effect of over 65% in size
HepG2 tox-2: HepG2 cytotoxicity, TGF-b inhibitor counterscreen; HepG2 CAGA-GFP viability, ATP luminescence, 18 h; cells stimulated with TGF-beta, 500 pg/mL; Potency, µM (series often up to 46.1 µM), for inactives: at the highest dose activity, negative = cytotoxicity, actives largely listed as inhibitors; shares compounds with TGFb SMAD3 inh; AID 720535; 1,600 tested, 27% active; note: % is set by controls: 0 for no effect and ±100 for the full control effect; nearly all actives have a fitted effect of over 70% in size
TGFb CCL64 inh: orthogonal confirmation of TGF-b inhibitors in CCL64 cells | shares compounds with TGFb SMAD3 inh | CCL64 CAGA-GFP reporter, TGF-b stimulated, GFP fluorescence, 18 h | Potency, µM (series often up to 46.1 µM), without a hit: at the highest dose activity, negative = inhibition, usual class: inhibitors | 1,600 tested, 41% active | AID 720536; note: nearly all actives have a fitted effect of over 65% in size
TGFb COP inh: validation of TGF-b inhibitors in HepG2 COP promoter reporter; shares compounds with TGFb SMAD3 inh; HepG2 COP-GFP TGF-b reporter, GFP fluorescence, 18 h; cells stimulated by added recombinant TGF-beta; Potency, µM (series often up to 46.1 µM), inactives show at the top dose activity, negative = inhibition, usual class: inhibitors; 1,600 tested, 3% active; note: nearly all actives have a fitted effect of over 70% in size
* = called active by the depositor; i = inactive; ? = inconclusive; / = not tested or not shown; ! = repeats disagree; [ ] = another dose, or the depositor's remark. Calls come from the whole dose curve; as a rule, active = well fitted curve in the direction sought with a large enough effect; inconclusive = small, poorly fitted or top-dose-only effect, or another doubt; inactive = no such curve, though single readings can be large; an effect the other way counts as inactive or inconclusive. Potency is the fitted concentration of half-maximal effect.

SMILES	HepG2 tox-1	TGFb SMAD3 inh	ATXN2 expr inh	Nrf2 block	S2 tox	A549 viability	TGFb CAGA inh	HepG2 tox-2	TGFb CCL64 inh	TGFb COP inh
COc1ccc(NCc2nc3ccccc3n2CCOc2ccc(C)cc2)cc1	-32%	14µM*	?	?	?	?	13µM*	?	8.2µM*	40%
O=C(NCCN1CCOCC1)C1CC(=O)N(c2ccc(Cl)cc2)C1 (centres undefined)	-33%	8%	1%	-27%	i	0%	/	/	/	/
O=C(Nc1ccccc1)Nc1nnc(CSCc2ccccc2Cl)s1	-55%	7.9µM*	?	?	?	-2%	?	-28%	?	-6%
Nn1cnnc1N/N=C/c1ccc(F)cc1	-119%	?	/	-14%	?	0%	/	/	/	/
Cc1nn(-c2ccc(F)cc2)c(C)c1NS(=O)(=O)c1ccc2ccccc2c1	-30%	10µM*	?	?	?	?	?	?	?	20%
COC(=O)c1cc(-c2ccccc2)n(CC(=O)O)c1C	-3%	-2%	-4%	/	i	4%	/	/	/	/
O=C(NC[C@@H]1CC[C@@H](Cc2ccc(-c3ccccc3)cc2)O1)Nc1ccc(Br)cc1	-22%	11µM*	?	?	?	-19%	21µM*	-16%	-7%	-20%
COc1cccc(CC(=O)n2nc(N)c3cc4ccc(OC)cc4nc32)c1	-1%	-23%	?	-25%	i	-4%	/	/	/	/
CN(Cc1ccccc1)C(=O)c1ccc(NC(=O)Cc2cccc([N+](=O)[O-])c2)cc1	-31%	11%	-17%	-19%	i	-2%	/	/	/	/
O=C(Oc1c(Cl)cc(Cl)c2cccnc12)c1ccco1	-2%	6.3µM*	?	23µM*	?	?	18µM*	?	?	24%
Cc1ccc2c(c1)nnn2C1CCN(CC(=O)Nc2ccccc2N2CCOCC2)CC1	-48%	10µM*	-28%	?	?	-6%[1.84 µM]	?	?	?	10%
CCN(CC)S(=O)(=O)c1cccc(NC(=O)Nc2cccc(C(F)(F)F)c2)c1	11µM*	7.9µM*	22µM*	2.6µM*	?	?	10µM*	?	8.2µM*	87%
Cc1cc(OC(C)C(=O)NCc2ccncc2)c2c(C)c(C)c(=O)oc2c1 (centres undefined)	-13%	3%	7%	0%	i	0%	/	/	/	/
Cc1ccc(NC(=O)c2cc(S(=O)(=O)N(C)C)ccc2N2CCCC2)cc1F	-1%	10µM*	0%	11%	i	-5%	13µM*	-15%	18µM*	-11%
CC[C@]12c3[nH]c4ccc(Cl)cc4c3CCN1C(=O)[C@@H](CC(=O)NCc1cccc(C(F)(F)F)c1)C[C@@H]2C(=O)N1CCN(C(=O)C2CC2)CC1	-8%	14µM*	?	?	?	?	-77%	?	?	61%
Cc1ccsc1CNc1ncnc2ccc(-c3ccc4c(c3)OCO4)cc12	/	/	/	?	/	-4%	/	/	/	/
CCN1CCCC1CNC(=O)c1cnn(-c2ncc3c(n2)-c2ccc(OC)cc2CC3)c1C1CC1 (centres undefined)	/	/	/	/	i	/	/	/	/	/
CC(=O)c1ccc(OC(C)C(=O)OCC(=O)NCCc2ccccc2)cc1 (centres undefined)	-3%	-4%	4%	21%	i	11%	/	/	/	/
CCCCN(C(=O)c1cccc2c(=O)c(C)c(-c3ccccc3)oc12)c1ccccc1	-9%	14µM*	?	?	i	0%	10µM*	?	?	41%
Cc1ccc(Nc2nc(-c3c(C)nc4ccccn34)cs2)cc1	-35%	10µM*	?	?	?	?	2.6µM*	?	1.3µM*	2%
Cc1onc(-c2ccccc2)c1C(=O)Nc1ncc([N+](=O)[O-])s1	-35%	8.9µM*	?	10µM*	?	?	15µM*	?	23µM*	50%
CCOc1ccc(N(CC(=O)N/N=C/c2cc([N+](=O)[O-])ccc2Cl)S(C)(=O)=O)cc1	0%	7.9µM*	-15%	/	i	-7%	15µM*	-3%	?	16%
CCCCNS(=O)(=O)CCNCCc1ccccc1	-1%	3%	6%	11%	i	9%	/	/	/	/
O=C(c1ccc(Cl)c(Cl)c1)N1CCC(=O)N(C(COCc2ccc(Cl)cc2)Cc2ccccc2)CC1 (centres undefined)	-28%	10µM*	?	?	?	?	21µM*	?	?	18%
CCOC(=O)c1cnc2ccccc2c1Nc1ccc(N2CCOCC2)cc1	0%	-2%	8%	14%	i	0%	/	/	/	/
Cc1cc(N2CCN(C)CC2)ccc1NC(=O)c1c2c(nc3ccccc13)CCN(Cc1ccccc1)C2	10µM*	10µM*	-29%[11.3 µM]	18µM*	?	10µM*	3.3µM*	2.6µM*	8.2µM*	12µM*
CCc1ccccc1Oc1nc(NCc2ccccc2)nc2ccsc12	-26%	11µM*	-18%	/	i	/	23µM*	?	16µM*	31%
